# Laboratory results as given in ChEMBL document CHEMBL4513216, “Probing the Open Global Health Chemical Diversity Library for Multistage-Active Starting Points for Next-Generation Antimalarials” (ACS Infect Dis, 2020).
# Among all 69,000 compounds or so, about 8,600 (12%) showed an effect of 50% or more. The sample holds strong results, similar compounds and a random draw of the others, so the mix is not that of the screen.
# Tested on: Plasmodium berghei
# Assay: Screen against P. berghei liver stage (PbLuc), transformed with Luciferase, at 10uM
# Assay type: functional, HepG2
# Conditions: tested at 10 uM
row,SMILES,INHIBITION [%]
1,Cc1cccc2nc(C(=O)N3CCC4(CCC(=O)N(C)C4)CC3)c(F)n12,33.4
2,CCc1n[nH]c(C2CN(C(=O)c3cscn3)CCO2)n1 (stereo unspecified),-23.9
3,NC(=O)CN1CCC(c2cncc(-c3cccc(Cl)c3)n2)CC1,-40.6
4,O=C(C1CC=CC1)N1CC[C@@H]2O[C@H](COCC3CCOCC3)CC[C@@H]21,21.6
5,Cc1cnc(CCN(C)C(=O)c2ccc(O)nc2C)s1,60.2
6,CC(C)n1[nH]c(=O)c2c1NC(=O)CC2c1cccc(O)c1 (stereo unspecified),-47
7,CN(CCn1cncc1-c1cnc(N2CCOCC2)nc1)C1CCCC1,-11.05
8,O=C(NC1CCC1)[C@H]1C[C@H]2CN(CC3CC3)C[C@@H]1O2,65.3
9,CCc1ccc(C(=O)N2CCC(Nc3ccc(C)nn3)CC2)o1,33.8
10,CCC(C)N1CCC2(CC1)CN(c1cncnc1)C(=O)CO2 (stereo unspecified),3.25
11,c1cc2c(cc1CN1CC[C@H]3[C@H]1CCN3CC1CC1)OCO2,6.27
12,O=C(c1ccccn1)N1C[C@@H](OCc2cccnc2)[C@H]2OCCC[C@@H]21,-21.1
13,Cc1cccc2c(=O)c(C(=O)N3CCCC4(CN(C)C(=O)O4)C3)c[nH]c12 (stereo unspecified),60.1
14,COCC1Cn2nnc(-c3cnn(C)c3)c2CN1Cc1cccs1 (stereo unspecified),2.58
15,Cc1cc(C[C@@H]2CCC[C@H]2NCc2ccccc2F)on1,75.3
16,O=C(NCCOc1ncc(Cl)cc1Cl)c1ccncc1,39.5
17,O=C(NCc1ccccc1CN1CCC(O)CC1)Nc1ccccc1,40.2
18,CCOCCc1nc(CCc2ccccc2)n[nH]1,26.7
19,OCC1(NCc2cnc(-c3ccccn3)s2)CCOCC1,-16.4
20,CNC(=O)C1CNCCN1C(=O)c1ccc(C(F)(F)F)nc1C (stereo unspecified),-15.3
21,Cn1ccnc1CNC(=O)N(CCCO)C1CCc2ccccc21 (stereo unspecified),8.05
22,O=C(Nc1ccccc1)C1=NOC2(CCCN(C(=O)N3CCCC3)C2)C1 (stereo unspecified),-8.28

row,SMILES,INHIBITION [%]
1,O=C(O)c1c[nH]c2cc(NS(=O)(=O)c3cccc(F)c3F)ccc12,-10.1
2,CC(C)(C)n1cc(CNc2ccc(CNS(C)(=O)=O)cc2)cn1,74.4
3,O=C1CCC2(CCN(Cc3ccc(F)cc3)CC2)N1CCN1CCCC1,-22.1
4,COc1cccc([C@H]2CN(C(=O)c3cc(C)on3)C[C@@H]2N)c1,23.5
5,Cn1cc(CN2C[C@H]3CCC[C@@]3(COc3ccccn3)C2)cn1,67.5
6,CCS(=O)(=O)N1CCc2c(COC)cncc2C1,23.1
7,CCOCC(O)CN1CCN(C(=O)c2cc(C)ccc2OC)CC1 (stereo unspecified),-35.7
8,Cn1ncc2c(N3CCC(CCO)CC3)nc(C(C)(C)C)nc21,22.9
9,CC(=O)N1CCc2c(nc(N(C)C)nc2NCc2cccs2)C1,61.9
10,Cc1c(Cl)cccc1NC(=O)N1CCN(Cc2ccccn2)CC1,64.3
11,Cn1cccc1C(=O)N1CC[C@H]2[C@@H]1CCC(=O)N2c1ccccc1,43.8
12,Fc1ccc(-c2nc(CNCCn3cccn3)cs2)cc1,4.02
13,Cc1cccc(CN2CC[C@@H]3[C@@H]2CCN3C(=O)Cc2cccs2)n1,42.1
14,CCCc1nc(N[C@H]2COC[C@@H]2N2CCCCC2)c2cnn(C)c2n1,-19.8
15,O=S1(=O)NC(c2ccnc(N3CCCCC3)n2)=Nc2ccccc21,25.8
16,CC(C)NC(=O)N1CCc2nc(C(=O)NCc3ccccc3)sc2CC1,34.1
17,c1ccc(CN2CCOC3(CCCN(c4nccs4)C3)C2)cc1 (stereo unspecified),43.9
18,O=C(NCCc1cc2nc(-c3ccncc3)ccn2n1)C1CC1,23.6
19,CC(=O)N1CCO[C@@H]2CN(Cc3ccccc3Cl)C[C@@H]2C1,38.5
20,CC(C)NC(=O)O[C@H]1COCCN(c2nc3ccccc3s2)C1,-1.12
21,COCCNS(=O)(=O)c1c(C)sc2ccccc12,-35
22,COc1c(C)cnc(CN2CCC(N(C)C(C)C(N)=O)CC2)c1C (stereo unspecified),90

row,SMILES,INHIBITION [%]
1,O=c1oc(-c2cccs2)nn1CC(O)c1ccccc1F (stereo unspecified),35.4
2,COc1cc(NC(=O)c2ccc(CN3CC[C@H](O)C3)cc2)cc(OC)c1,67.6
3,CC(C)c1sc(Cl)nc1C(=O)N1CCN(c2ccccc2)CC1,-1.23
4,COc1ccc(CCN2CCCC(CN(C)Cc3ccc(C)o3)C2)cc1 (stereo unspecified),70.6
5,O=C(NCCn1ccnc1)NCC(c1ccco1)N1CCCC1 (stereo unspecified),-14
6,CCN(Cc1ccccc1)c1ncnc2c(C)nn(CC)c12,-1.57
7,Cc1noc(C[C@@H]2COC[C@H]3CN(S(C)(=O)=O)C[C@@H]23)n1,26.5
8,O=C1COc2cc(C(=O)NS(=O)(=O)c3ccc(F)c(F)c3)ccc2N1,41.5
9,CCS(=O)(=O)N1CCCC2(CCCN2C(=O)c2cn(C)cn2)C1 (stereo unspecified),61.9
10,O=C([C@H]1CC[C@@H]2[C@@H](CCN2Cc2ccsc2)O1)N1CCOCC1,-45.5
11,Cc1ccc(CNc2cc(N3CCCC3CO)ncn2)s1 (stereo unspecified),-23.9
12,CCOc1ccc(NC(=O)N(CCN(C)C)C(C)c2ccncc2)cc1 (stereo unspecified),14.3
13,CCN(CC)c1ncccc1CNCc1ccc(-c2ccn[nH]2)s1,27.6
14,Cn1cc(CN2CCCC23CCN(C(=O)c2cccs2)CC3)cn1,28.4
15,COc1nc2ccccc2cc1CN1CCCC(CNC(C)=O)C1 (stereo unspecified),21.85
16,CC(NCc1cccs1)c1ccc(OCc2nccn2C)cc1 (stereo unspecified),63.8
17,O=C(NCCc1cccs1)N1CCCC2(CCC(=O)N(C3CC3)C2)C1 (stereo unspecified),9.87
18,CCN1CC2(CC1=O)CN(C(C)=O)CCN(S(C)(=O)=O)C2 (stereo unspecified),26
19,COC(=O)C(C)(C)NC(=O)c1cc(COc2ccccc2OC)[nH]n1,-3
20,CCOCC(O)CN1CCN(C(=O)C2CCCC2)CC1 (stereo unspecified),-19.4
21,Cc1ccc(-c2nc(CC3CCN(C)CC3)no2)cc1N1CCNC1=O,14.1
22,CN1CCCC1c1cncc(C(=O)NCCN2CCCC2)n1 (stereo unspecified),-40.1

row,SMILES,INHIBITION [%]
1,CCOc1ccc(Cl)c(C(=O)N2CCN(c3ccncc3)CC2)n1,10
2,CCc1cc(C(F)(F)F)c2c(C3CCN(C(=O)COC)CC3)noc2n1,52
3,CCc1c(C(=O)N2CCCN(C(C)=O)CC2)cnn1C(C)(C)C,44.3
4,CC(C)NC(=O)C1CCN(c2nc3nc[nH]c(=O)c3s2)CC1,4.35
5,CC(C)N1CCC(Cc2cncc(-c3cccc(C(=O)O)c3)n2)C1 (stereo unspecified),-62.3
6,Cc1nc(CN2CCCC3(CCN(c4cnn(C)c4)C3=O)C2)cs1 (stereo unspecified),6.55
7,Cc1ncnc(NCCCN2CCCCC2CO)c1C (stereo unspecified),-17.8
8,CC(C)COC1CCN(C(=O)c2ccc(C(F)(F)F)[nH]c2=O)CC1,63.5
9,Cc1csc(N2CCC(CCN3CCCC3=O)CC2)n1,-40.5
10,OC1CCN(Cc2cc3c(cc2Br)OCCO3)CC1,28.3
11,Cn1ccc2c(C(=O)N3CCCC3c3noc(C4CC4)n3)cccc21 (stereo unspecified),19.2
12,CN(Cc1ccc2c(c1)OCCO2)Cc1nc2c(cnn2C)c(=O)[nH]1,59.4
13,COC(=O)C(C)(C)NC(=O)c1cnc(Cc2ccc(F)cc2)s1,92.8
14,Cn1cc(C2CCCN2C(=O)c2cnc(-c3cccs3)s2)cn1 (stereo unspecified),37.7
15,CCC(O)CN1CCN(C(=O)c2sccc2C2CC2)CC1 (stereo unspecified),19.5
16,Cc1c(Cl)cc(C(=O)NCCc2ncnn2C)cc1Cl,42
17,O=C(NCC(=O)N1CCN(c2ccccc2)CC1)c1sccc1C1CC1,92
18,CCn1ncc2c1C(COCC1CC1)N(C(=O)c1ccncn1)CC2 (stereo unspecified),9.34
19,CCc1nc(N)nc(NCCC(=O)NC2CCCCC2)c1C,41.5
20,Cc1ccc(C(=O)N2CCC[C@@H]2Cn2nnc3c(O)nc(C)nc32)cc1,23.4
21,O=C(O)C(c1ccc(Cl)c(F)c1)N1CCN(Cc2ccccn2)CC1 (stereo unspecified),52.1
22,O=C(NCc1ccccn1)C1CN(c2nc3ccccc3s2)CCN1 (stereo unspecified),58.2

row,SMILES,INHIBITION [%]
1,Nc1cc2c(nn1)CCN(C(=O)CC1CCCCC1)C2,50.3
2,c1csc(-c2noc(CCCN3CCCC3Cn3cncn3)n2)c1 (stereo unspecified),-9.76
3,C[C@@H]1CN(Cc2c[nH]c(CC3CCCC3)n2)CC[C@]1(C)O,15
4,CN(C)[C@@H]1CCN(C(=O)c2ccco2)[C@H]1Cc1cnn(C)c1,33.4
5,COc1ccc(Cl)cc1C(=O)N1C[C@@H](NC(=O)N(C)C)[C@H](C(C)C)C1,0.76
6,NCCn1nc(C2CCN(Cc3ccccc3Cl)C2)c2nccnc21 (stereo unspecified),-49
7,Cc1cc(N2CCC3(CCCN(CCO)C3=O)C2)nc(C)c1C#N (stereo unspecified),38
8,O=C(c1cnn2ccccc12)N1CCCC(OCc2ccccn2)C1 (stereo unspecified),15.7
9,CCc1nnc(CNC2CCc3nc(C(C)C)nn3C2)o1 (stereo unspecified),-19.4
10,COCc1ccc(OC)c(CNC2CCCNC2=O)c1 (stereo unspecified),-9.51
11,CC(C)(C)C(=O)N1CCC2(CNS(=O)(=O)c3cnccc3O2)C1 (stereo unspecified),53.2
12,CSc1[nH]c(=O)c(C(=O)N2CCCC2C2CCCC2)cc1C#N (stereo unspecified),0.672
13,Cc1noc(C)c1CN1CCCC2(CCN(C(=O)N3CCOCC3)C2)C1 (stereo unspecified),26
14,Cc1nn(C)c(Cl)c1C1CCCN1Cc1nnc(C2CC2)n1C (stereo unspecified),7.93
15,COCCN(C)C1COC2(CCN(Cc3ccccn3)CC2)C1 (stereo unspecified),25.2
16,COCCN1CCCC1c1nccnc1Nc1nc(C)cs1 (stereo unspecified),16.9
17,Cc1cnc(N2CCN(C)CC2)nc1-c1ccnn1C,16.3
18,c1ccc(CCN2C[C@@H]3OCCN(c4ncccn4)[C@@H]3C2)cc1,76.5
